Results taken from the supplement of paper PMC6992640.
± gives the standard deviation of the averaged measurements.

Assays:
Experiment in all cases: cell viability (% of vehicle); higher = less cytotoxic
Settings in all cases: 10 µM; 72 h
[1] = tested on: HCI01 (cells of a triple-negative basal-like breast cancer xenograft)
[2] = tested on: HCI03 (cells of an ER-positive luminal breast cancer xenograft)
[3] = tested on: HCI09 (cells of a triple-negative luminal androgen receptor type breast cancer xenograft)
[4] = tested on: HCI11 (cells of an ER-positive luminal breast cancer xenograft)
[5] = tested on: HCI13 (cells of an ER-positive luminal breast cancer xenograft)
[6] = tested on: HCI16 (cells of a triple-negative basal-like breast cancer xenograft)
[7] = tested on: UCD52 (cells of a triple-negative basal-like breast cancer xenograft)
[8] = tested on: WHIM2 (cells of a triple-negative basal-like breast cancer xenograft)
[9] = tested on: WHIM30 (cells of a triple-negative basal-like breast cancer xenograft)
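Further: PDX cells carrying CMV promoter-driven luciferase, viability read as total photon flux per second by IVIS imaging following D-luciferin, vehicle control 0.1% DMSO.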

SMILES	cell viability [1]	cell viability [2]	cell viability [3]	cell viability [4]	cell viability [5]	cell viability [6]	cell viability [7]	cell viability [8]	cell viability [9]
CCCCC(=O)N(Cc1ccc(-c2ccccc2-c2nnn[nH]2)cc1)[C@H](C(=O)O)C(C)C.CCOC(=O)[C@H](C)C[C@@H](Cc1ccc(-c2ccccc2)cc1)NC(=O)CCC(=O)O	98.1 ± 17	141	95.6 ± 18	92.9	87.9 ± 5.7	112	95.1 ± 8.6	93.4 ± 8.2	131 ± 11
CCCNCC(O)COc1ccccc1C(=O)CCc1ccccc1.Cl (stereo unspecified) [Propafenone HCl]	90.3 ± 6.7	119	96 ± 14	87.2	95.3 ± 7	101	76.9 ± 7.8	86.9 ± 20	115 ± 6.6
CN(CC=CC#CC(C)(C)C)Cc1cccc2ccccc12.Cl [Terbinafine HCl]	93.6 ± 30	99	86.02 ± 0.12	81.6	73 ± 1.7	123	70.5 ± 7.4	62.8 ± 10	91.1 ± 1.7
CCCc1nn(C)c2c(=O)nc(-c3cc(S(=O)(=O)N4CCN(C)CC4)ccc3OCC)[nH]c12.O=C(O)CC(O)(CC(=O)O)C(=O)O [Sildenafil Citrate]	116 ± 2.8	144	96 ± 15	118	130 ± 23	94.4	88.2 ± 4	83.8 ± 4.8	53.9 ± 10
Cc1c(-c2cnccn2)ssc1=S [Oltipraz]	89.2 ± 5.2	113	88.5 ± 4	66.1	89.8 ± 8.7	104	94.8 ± 9.3	91 ± 14	72.8 ± 2.9
CC(C)C1C(=O)NC(CCCN=C(N)N)C(=O)NCC(=O)NC(CC(=O)O)C(=O)NC(Cc2ccccc2)C(=O)N1C (stereo unspecified) [Cilengitide]	114 ± 9.1	76.7	125 ± 49	97.4	124 ± 12	91	84.4 ± 5.5	94.1 ± 6.8	143 ± 14
O=C(NC(Cc1cc(=O)[nH]c2ccccc12)C(=O)O)c1ccc(Cl)cc1 (stereo unspecified) [Rebamipide]	92.4 ± 31	129	88.63 ± 0.71	97	117 ± 5.6	102	100 ± 6.4	86.2 ± 10	115 ± 8.9
CCn1cc(C(=O)O)c(=O)c2ccc(C)nc21 [Nalidixic acid]	86 ± 19	114	96.6 ± 10	92.1	113 ± 3	103	79 ± 6.3	87.7 ± 7.2	112 ± 12
CNNCc1ccc(C(=O)NC(C)C)cc1.Cl [Procarbazine HCl]	93.5 ± 4.4	90.5	96.1 ± 13	99.7	104 ± 21	87.6	79.7 ± 13	98 ± 16	83.91 ± 0.74
COc1cc(Nc2ncc(F)c(Nc3ccc4c(n3)N(COP(=O)([O-])[O-])C(=O)C(C)(C)O4)n2)cc(OC)c1OC.[Na+].[Na+] [R788 disodium]	86.4 ± 12	76.8	95.4 ± 11	86.8	86.4 ± 11	64.5	58 ± 4	79.4 ± 16	91.9 ± 3.2
Nc1cccc2c1CN(C1CCC(=O)NC1=O)C2=O (stereo unspecified) [Lenalidomide (CC-5013)]	111 ± 4.1	107	85.5 ± 10	102	80.5 ± 0.91	101	80.5 ± 12	78.6 ± 3.5	134 ± 6.6
CC(=O)O.NC(N)=NN=Cc1c(Cl)cccc1Cl [Guanabenz Acetate]	134 ± 24	122	83.5 ± 5.4	108	101 ± 12	158	76.9 ± 2.8	109 ± 16	110 ± 20
O=C(C1CCCCC1)N1CC(=O)N2CCc3ccccc3C2C1 (stereo unspecified) [Praziquantel]	99.2 ± 15	132	94.6 ± 5.6	93.1	134 ± 17	112	96.7 ± 4.2	94 ± 20	114 ± 7.9
CCCCCCOC(=O)N=C(N)c1ccc(NCc2nc3cc(C(=O)N(CCC(=O)OCC)c4ccccn4)ccc3n2C)cc1.CS(=O)(=O)O [Dabigatran etexilate mesylate]	98.8 ± 8.5	126	81.5 ± 8.2	99.4	106 ± 23	94.6	98.4 ± 9	63.2 ± 3.8	104 ± 5.8
CC(OC1OCCN(Cc2nc(=O)n(P(=O)(O)O)[nH]2)C1c1ccc(F)cc1)c1cc(C(F)(F)F)cc(C(F)(F)F)c1.CNCC(O)C(O)C(O)C(O)CO.CNCC(O)C(O)C(O)C(O)CO (stereo unspecified) [Fosaprepitant dimeglumine salt]	67.4 ± 51	103	52.4 ± 27	85.1	76.2 ± 6.3	91.7	57.2 ± 7.3	79.7 ± 44	109 ± 2.4
CON=C(C(=O)NC1C(=O)N2C(C(=O)O)=C(CSC(=O)c3ccco3)CSC12)c1csc(N)n1.Cl (stereo unspecified) [Ceftiofur HCl]	90.2 ± 12	132	95.9 ± 8.5	100	56.9 ± 2.3	103	103 ± 12	104 ± 10	111 ± 14
CC[N+](CC)(CC)CCOc1cccc(OCC[N+](CC)(CC)CC)c1OCC[N+](CC)(CC)CC.[I-].[I-].[I-] [Gallamine Triethiodide]	107 ± 9.8	118	94.6 ± 20	88.1	107 ± 8.3	92.6	98 ± 6.3	118 ± 6.2	79.5 ± 6.1
CCCNC1CCc2nc(N)sc2C1.Cl.Cl.O (stereo unspecified) [Pramipexole 2HCl Monohydrate]	126 ± 3.4	131	107.2 ± 0.44	110	97.4 ± 1.9	138	103 ± 16	94.3 ± 11	103 ± 4.9
CN(N=O)C(=O)NC1C(O)OC(CO)C(O)C1O (stereo unspecified) [Streptozocin]	105 ± 4.3	123	104 ± 6.3	99.5	89.38 ± 0.52	113	83.17 ± 0.58	85 ± 16	123.9 ± 1.1
